Compounds without any hit were thinned out: in the full panel of roughly 83,000, 20% have a hit.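 Activity criterion: percent growth below 10, measured after cells in 96-well plates were exposed to a single compound concentration for 48 hours.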 The source made the active and inactive calls.
Tests used:
Assay in all cases: NCI-60 one-dose screen, 48 h (100 = growth as untreated, 0 = no growth, -100 = all killed)
Conditions in all cases: 10 µM unless noted
SK-MEL-2 melanoma = test system: SK-MEL-2 melanoma
EKVX NSCLC = test system: EKVX NSCLC
SN12C renal = test system: SN12C renal
UO-31 renal = test system: UO-31 renal
TK-10 renal = test system: TK-10 renal
ACHN renal = test system: ACHN renal
CAKI-1 renal = test system: CAKI-1 renal
A498 renal = test system: A498 renal
CCRF-CEM leukemia = test system: CCRF-CEM leukemia
MOLT-4 leukemia = test system: MOLT-4 leukemia

Measured: growth

c1ccc2[nH]c(-c3ccc(-c4nccc5c4[nH]c4ccccc45)cc3)nc2c1
inactive: SK-MEL-2 melanoma 47.3% | EKVX NSCLC 81.2% | SN12C renal 60.9% | UO-31 renal 89.2% | TK-10 renal 73.5% | ACHN renal 71.7% | CAKI-1 renal 81.9% | A498 renal 68.7% | CCRF-CEM leukemia 11.1% | MOLT-4 leukemia 77.1%

COc1ccccc1-c1nc2ccc3[nH]ncc3c2c2c1CCCC2
active: A498 renal 6.87%
inactive: SK-MEL-2 melanoma 99% | EKVX NSCLC 44.3% | SN12C renal 80.5% | UO-31 renal 36.3% | TK-10 renal 60.4% | ACHN renal 58.2% | CAKI-1 renal 21.8% | CCRF-CEM leukemia 66.6% | MOLT-4 leukemia 42.6%

Cc1ccc(-c2nc(C#N)c(S(=O)(=O)n3nc(C)cc3N)o2)cc1
inactive: SK-MEL-2 melanoma 98.3% | EKVX NSCLC 121% | SN12C renal 90.1% | UO-31 renal 79.8% | CAKI-1 renal 82% | A498 renal 76.1%
active: TK-10 renal -64.9% | ACHN renal -37.8% | CCRF-CEM leukemia -18.8% | MOLT-4 leukemia -38%

CC(C)(C)c1ccc(C(=O)Nc2sc3c(c2C#N)CCC(=O)C3)cc1
active: SN12C renal 9.18% | UO-31 renal -99% | ACHN renal -84% | CAKI-1 renal -74.4% | CCRF-CEM leukemia 8.53%
inactive: SK-MEL-2 melanoma 12.8% | EKVX NSCLC 19.1% | TK-10 renal 24.3% | A498 renal 89.8% | MOLT-4 leukemia 10.6%

Nc1ncc(-c2ccc3ncnc(N4CCc5cc(F)c(Cl)cc54)c3c2)cn1
inactive: SK-MEL-2 melanoma 66.7% | EKVX NSCLC 15.7% | SN12C renal 26% | UO-31 renal 14.4% | TK-10 renal 21.8% | ACHN renal 20.5% | CAKI-1 renal 15.7% | CCRF-CEM leukemia 22% | MOLT-4 leukemia 17.3%
active: A498 renal -29.5%

CCOC(=O)c1cc(C(=O)c2cc(OC)cc(OC)c2)n2ccccc12
inactive: SK-MEL-2 melanoma 41.7% | EKVX NSCLC 73.7% | SN12C renal 66.9% | UO-31 renal 62% | TK-10 renal 55.9% | ACHN renal 48.6% | CAKI-1 renal 42.2% | A498 renal 28.8% | CCRF-CEM leukemia 34.6% | MOLT-4 leukemia 30.6%

Cc1c2cnccc2c(C)c2c1c1cc(C(=O)O)ccc1n2C
active: SK-MEL-2 melanoma -65.5% | SN12C renal 0.942% | UO-31 renal -36.5% | TK-10 renal -7.59% | ACHN renal -15% | CAKI-1 renal -6.62% | A498 renal -57.4% | CCRF-CEM leukemia 5.53% | MOLT-4 leukemia 1.6%
inactive: EKVX NSCLC 16%

Cn1ccnc1C(=O)/C=C/c1ccc(CC(=O)Nc2cc(F)c(F)c(F)c2)cc1
inactive: SK-MEL-2 melanoma 99.6% | EKVX NSCLC 32.3% | SN12C renal 13.2% | UO-31 renal 31.7% | TK-10 renal 47.8% | ACHN renal 45.9% | CAKI-1 renal 31.4% | A498 renal 65%
active: CCRF-CEM leukemia 8.15% | MOLT-4 leukemia 6.4%

CCC(C)C(N)C(=O)NC(CC(C)C)C(=O)N1CCCC1C(=O)NC(Cc1c[nH]c2ccccc12)C(=O)NC(CCCCN)C(=O)NC(Cc1c[nH]c2ccccc12)C(=O)N1CCCC1C(=O)NC(Cc1c[nH]c2ccccc12)C(=O)NC(Cc1c[nH]c2ccccc12)C(=O)N1CCCC1C(=O)NC(Cc1c[nH]c2ccccc12)C(=O)NC(CCCNC(=N)N)C(=O)NC(CCCNC(=N)N)C(N)=O (stereo not given)
inactive: SK-MEL-2 melanoma 108% | EKVX NSCLC 104% | SN12C renal 101% | UO-31 renal 68.1% | TK-10 renal 124% | ACHN renal 98% | CAKI-1 renal 90.4% | A498 renal 130%
active: CCRF-CEM leukemia -58.7% | MOLT-4 leukemia -28.2%

CN1CCN(Cc2ccc(NC(=O)c3cncc(C#Cc4cnc(N)c5ccc(C#N)cc45)c3)cc2C(F)(F)F)CC1
active: SK-MEL-2 melanoma -62% | SN12C renal -81.1% | UO-31 renal -78.4% | TK-10 renal -2.47% | ACHN renal -92.5% | CAKI-1 renal -51.5% | A498 renal -29.8% | CCRF-CEM leukemia 3.96% | MOLT-4 leukemia 2.26%
inactive: EKVX NSCLC 43.4%

NCCNc1ccc([N+](=O)[O-])cc1
inactive: SK-MEL-2 melanoma 97.2% | EKVX NSCLC 137% | SN12C renal 103% | UO-31 renal 87.1% | TK-10 renal 96.2% | ACHN renal 108% | CAKI-1 renal 113% | A498 renal 106% | CCRF-CEM leukemia 94.5% | MOLT-4 leukemia 96.2%

O=C(Nc1ncc(Cc2ccccc2Cl)s1)c1ccc2c(c1)OCCO2
active: A498 renal -0.0402% | CCRF-CEM leukemia 6.45% | MOLT-4 leukemia 7.02%
inactive: SK-MEL-2 melanoma 39.8% | EKVX NSCLC 33.8% | SN12C renal 30.2% | UO-31 renal 51.9% | TK-10 renal 46.2% | ACHN renal 37.3% | CAKI-1 renal 20%

COc1ccc(Nc2nccc(Nc3ccc4[nH]ncc4c3)n2)cc1
active: CCRF-CEM leukemia -1.69% | MOLT-4 leukemia 1.45%
inactive: SK-MEL-2 melanoma 29.8% | EKVX NSCLC 50.9% | SN12C renal 43.4% | UO-31 renal 15.9% | TK-10 renal 19.3% | ACHN renal 29.2% | CAKI-1 renal 38.3% | A498 renal 36.5%

O=C1c2c(c3c4cc(F)ccc4oc3c3[nH]c4ccccc4c23)C(=O)N1O
inactive: SK-MEL-2 melanoma 78% | EKVX NSCLC 62.3% | SN12C renal 28.1% | TK-10 renal 102% | CAKI-1 renal 16.9%
active: UO-31 renal 8.37% | ACHN renal 0.963% | A498 renal -6.56% | CCRF-CEM leukemia 5.67% | MOLT-4 leukemia -22.5%

O=C(/C=C/c1cccc([N+](=O)[O-])c1)c1ccc(Nc2nc(Nc3ccc(F)cc3)nc(Nc3ccc(Cl)cc3)n2)cc1
active: MOLT-4 leukemia 3.89%
inactive: SK-MEL-2 melanoma 70% | EKVX NSCLC 79.5% | SN12C renal 88.3% | UO-31 renal 79.8% | TK-10 renal 141% | ACHN renal 92% | CAKI-1 renal 91.4% | A498 renal 110% | CCRF-CEM leukemia 43.6%

O=c1oc2ccccc2cc1-c1nn(-c2ccccc2)cc1/C=N/Nc1nc(-c2ccccc2)c(N=Nc2ccccc2)s1
inactive: SK-MEL-2 melanoma 64.9% | EKVX NSCLC 82.3% | SN12C renal 103% | UO-31 renal 73.4% | TK-10 renal 95.1% | ACHN renal 92.9% | CAKI-1 renal 62.8% | A498 renal 70.2% | CCRF-CEM leukemia 69.7% | MOLT-4 leukemia 53.5%

Cc1csc(Nc2nc(-c3cccc(Cl)c3)nc(C(Cl)(Cl)Cl)n2)n1
inactive: SK-MEL-2 melanoma 83.7% | SN12C renal 84.1% | UO-31 renal 39.6% | CCRF-CEM leukemia 95.5% | MOLT-4 leukemia 74%
active: EKVX NSCLC 4.21% | TK-10 renal 3.91% | ACHN renal -21.7% | CAKI-1 renal 4.29% | A498 renal -18.6%

COc1cc2c(c(OC)c1OC)CCC(c1cccc(C(=O)Nc3ccccc3Br)c1)O2 (stereo not given)
inactive: SK-MEL-2 melanoma 87.8% | EKVX NSCLC 90.1% | SN12C renal 85.4% | UO-31 renal 67.3% | TK-10 renal 87.5% | ACHN renal 86.2% | CAKI-1 renal 95.4% | A498 renal 56.6% | CCRF-CEM leukemia 86.1% | MOLT-4 leukemia 50.4%

Cn1ccnc1C(=O)/C=C/c1ccc(C(=O)Nc2ccccc2F)cc1
active: SN12C renal 8.08% | CCRF-CEM leukemia 3.74%
inactive: SK-MEL-2 melanoma 76.2% | EKVX NSCLC 32.4% | UO-31 renal 34.9% | TK-10 renal 44.7% | ACHN renal 21.1% | CAKI-1 renal 25.8% | A498 renal 17.9% | MOLT-4 leukemia 12.1%

O=C(Nc1ncc(Cc2ccc(Cl)cc2)s1)C1=NCCCCN1
inactive: SK-MEL-2 melanoma 110% | EKVX NSCLC 106% | SN12C renal 106% | UO-31 renal 84.3% | TK-10 renal 108% | ACHN renal 109% | CAKI-1 renal 90.5% | A498 renal 112% | CCRF-CEM leukemia 101% | MOLT-4 leukemia 99.4%

Cn1ncc(CC(=O)O)c1-n1nnc2cc(Cl)ccc2c1=O
inactive: SK-MEL-2 melanoma 99.3% | EKVX NSCLC 86% | SN12C renal 92.5% | UO-31 renal 81.1% | TK-10 renal 90.7% | ACHN renal 94.3% | CAKI-1 renal 87.8% | A498 renal 134% | CCRF-CEM leukemia 98.1% | MOLT-4 leukemia 100%

CCOC(=O)C1=C(C)N(C)C(=O)N(C)C1c1ccccc1 (stereo not given)
inactive: SK-MEL-2 melanoma 106% | EKVX NSCLC 97.2% | SN12C renal 91.6% | UO-31 renal 78.7% | TK-10 renal 106% | ACHN renal 95.9% | CAKI-1 renal 90.6% | A498 renal 86.8% | CCRF-CEM leukemia 86.6% | MOLT-4 leukemia 104%

Cc1cc(C(=O)Nc2cc(Nc3ncccc3-c3ncnc4nc[nH]c34)ccc2F)cc(C(C)(C)C#N)c1
inactive: EKVX NSCLC 56% | SN12C renal 50.6% | UO-31 renal 10.1% | TK-10 renal 60.8% | ACHN renal 30.5% | CAKI-1 renal 25.1% | CCRF-CEM leukemia 42.4% | MOLT-4 leukemia 53.2%
active: SK-MEL-2 melanoma 8.76% | A498 renal -22.8%

C#Cc1c(I)n(C2OC(CO[Si](C)(C)C(C)(C)C)C3OC(C)(C)OC32)c(=O)[nH]c1=O (stereo not given)
inactive: SK-MEL-2 melanoma 59.9% | EKVX NSCLC 96.7% | SN12C renal 89.7% | ACHN renal 49.7% | CAKI-1 renal 74.2% | A498 renal 102%
active: UO-31 renal -77.3% | TK-10 renal -62.3% | CCRF-CEM leukemia -29.7% | MOLT-4 leukemia -25.5%
